# PfHsp90 yeast 2: growth inhibition of PfHsp90-expressing yeast, primary screen, antimalarial PfHsp90 inhibitor project, S. cerevisiae, BacTiter-Glo luminescence, single point, set 2; BacTiter-Glo ATP, 48 h; yeast lacking PDR1 and PDR3 efflux regulators; inhibition, % at 9.4 µM; 310,000 compounds, 0.32% hits; AID 504621, 2011;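 active means every replicate shows inhibition above about 80%, whatever the replicate mean, limit read from the data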;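 further: 0% = DMSO neutral controls and 100% = 20 µM radicicol positive controls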
# Mot1-301 SUMO: yeast Mot1-301 growth rescue at high temperature, primary screen, SUMOylation pathway inhibitor project, S. cerevisiae, ATP luminescence, 38.5C. S. cerevisiae Mot1-301 growth rescue; percent above DMSO median, 100 means doubled. growth rescue, % at 18.8 µM. 320,000 compounds, 1% hits;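 active means every valid replicate shows activation above 250% relative to neutral control wells; inactive means the rest, any valid replicate at or below 250%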;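 further: OY570 slx delta 5 strain wells were the positive control but not used for scaling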
# TIM10 inh: growth inhibitors of isogenic TIM10 control yeast, primary screen, counter-screen for tim10-1 yeast inhibitor project, luminescence, uHTS; S. cerevisiae TIM10 strain growth, BacTiter-Glo luminescence, 24 h; inhibition, % at 10 µM; 330,000 compounds, 1.4% hits; AID 463195, 2010;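 active means inhibition of 40% or more at the single tested concentration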;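 further: wild-type TIM10 isogenic control strain grown at permissive 25 °C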
# tim10-1 inh: growth inhibitors of tim10-1 mutant yeast, primary screen, luminescence, uHTS. AID 463190, 2010. inhibition, % at 20 µM. S. cerevisiae tim10-1 ts strain growth, BacTiter-Glo, 24 h. 330,000 compounds, 2.2% hits;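 active means inhibition of at least 40%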;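 further: mutant grown at 25 °C; 0% = DMSO wells with yeast and 100% = wells holding no yeast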
# tim23-1 inh: growth inhibitors of tim23-1 mutant yeast, primary screen, luminescence, uHTS | inhibition, % at 20 µM | 330,000 compounds, 1.3% hits | S. cerevisiae tim23-1 growth, BacTiter-Glo luminescence, 24 h;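 active means growth inhibition of the mutant yeast at or above 50%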;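 further: temperature-sensitive mutant grown at 25 °C; plate controls were DMSO-treated mutant yeast for no effect and medium wells lacking yeast for full effect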
# TIM10 conf: growth inhibitors of wild-type TIM10 yeast, confirmation, counter-screen for tim10-1 synthetic lethality project, single concentration, luminescence, S. cerevisiae. shares compounds with TIM10 inh. S. cerevisiae tim10 strain growth, BacTiter-Glo luminescence, 24 h. inhibition, % at 10 µM. 4,600 compounds, 63% hits. AID 463215, 2010;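 active means inhibition of yeast growth at or above a set limit in either of two replicates at 10 µM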;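 further: this counterscreen used the strain with wild-type TIM10; 0% = yeast with DMSO and 100% = medium wells lacking yeast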
# Numbers without * were called inactive; . = not tested or not shown. Only some compounds are listed: those with a hit (about 4.4% of all), similar ones and a draw of the others.
SMILES,PfHsp90 yeast 2,Mot1-301 SUMO,TIM10 inh,tim10-1 inh,tim23-1 inh,TIM10 conf
O=S1(=O)[C@H]2C[C@H](CO)O[C@@]2(CO)CN1Cc1ccc(-c2ccc(F)cc2)cc1,-0.2,.,2.6,12.5,32.9,.
O=Nc1ccc(O)c2ncccc12,7.2,-15.0,-6.6,13.5,-3.6,.
O=C(Oc1ccc(OC(=O)c2ccco2)c(S(=O)(=O)c2ccc(Cl)cc2)c1)c1ccco1,-52.7,1.6,48.9*,25.3,32.1,-6.2
O=c1oc(-c2ccccc2)nc2sc3c(c12)CCC3,1.4,141.0,42.4*,37.1,35.2,24.2
Cc1ccc2[nH]cc(S(=O)(=O)c3ccc(C)c(C)c3)c(=O)c2c1,-6.7,-14.0,4.5,-8.1,4.6,.
COc1ccc(C(=O)NNC(=S)NC(=O)c2ccc(Cl)cc2)cc1,0.0,3.7,42.1*,18.1,31.4,7.2
Nc1ccc(C23CC4CC(CC(C4)C2)C3)cc1,-7.4,224.5,42.4*,15.3,34.3,23.4
C/C(=N\NC(=S)NC(C)C)c1cccc([N+](=O)[O-])c1,-27.0,-3.6,42.5*,33.9,37.4,6.0
CCOCC(=O)Nc1ccc(S(=O)(=O)N2CCC(c3nc4ccccc4[nH]3)CC2)cc1,6.8,-9.0,-4.1,15.3,11.9,.
COc1ccccc1CNc1ccc(N2CCCCC2)cc1,36.2,-5.1,54.2*,15.7,13.5,14.2
O=C(NCc1nc(-c2ccc(Cl)cc2)no1)c1ccc2c(c1)OCO2,0.4,16.4,42.7*,-20.3,20.2,7.6
O=C(C#Cc1cccc([N+](=O)[O-])c1)c1ccccc1,137.3*,-0.4,80.0*,28.8,-20.0,83.1*
Cc1ccc(NC(=S)N/N=C2/CCCCc3ccccc32)cc1,-95.5,6.0,45.0*,27.0,37.3,38.0*
Cc1ccc(N2C(=O)CC(Sc3nc(C)cc(C)n3)C2=O)cc1 (stereo unspecified),2.6,2.4,-4.9,3.4,11.1,.
Cc1ccc(Cc2cnc(NC(=O)c3ccco3)s2)cc1,-47.4,18.5,40.0,-4.0,43.8,39.9*
CCc1nc2ccc(Cc3ccc4nc(CC)[nH]c4c3)cc2[nH]1,16.3,85.1,24.2,23.8,1.2,.
COc1ccc(CCN2C(=O)CSC2=Nc2ccc(C)cc2C)cc1OC,4.1,-3.8,-1.8,5.8,12.8,.
CCOC(=O)C1=C(C)NC(=S)NC1c1ccc(-c2ccc(Cl)cc2)o1 (stereo unspecified),-37.3,6.7,44.4*,29.0,28.9,33.2*
CCCNC(=O)NS(=O)(=O)c1ccc(Cl)cc1,17.6,15.1,12.1,4.5,-5.6,.
COc1ccc(CCNC(=O)COc2cc(O)c3c(c2)OC(C)(C)CC3=O)cc1,-17.3,2.3,10.1,29.7,28.6,.
Cc1ccc(NC(=O)COC(=O)c2ccc3c(c2)C(=O)N(CCc2ccccc2)C3=O)c(C)c1,-43.2,-17.1,41.3*,0.9,-27.0,-17.6
COC(=O)c1cc(S(=O)(=O)Nc2cccc(C)c2C)cn1C,6.8,-5.2,84.2*,1.5,2.5,3.5
Cc1cccc(Cn2c(=O)c3c(nc4n3CCCN4Cc3ccccc3)n(C)c2=O)c1,-3.7,-8.9,55.4*,39.4,37.0,1.2
COc1ccc(C(=O)c2c[nH]c(C(=O)NCCCn3ccnc3)c2)cc1,.,9.2,-10.5,8.1,19.6,.
C#CCOCCOCCOCCNc1nc(N2CCN(C(=O)Cn3cc(CCCN=C(N)N)nn3)CC2)nc(N2CCN(C(=O)[C@H](C)n3cc(CCCN=C(N)N)nn3)CC2)n1,13.9,8.8,60.5*,-3.6,-10.1,-8.2
N#CC1=C(N)Oc2cc(O)ccc2C1c1cccs1 (stereo unspecified),-27.9,84.4,1.3,19.1,19.8,.
O=C(Nc1c(C(=O)Nc2cccc(F)c2)oc2ccccc12)c1ccc2c(c1)OCO2,14.0,-11.7,-32.0,11.7,-2.9,.
O=C(Nc1ccc(S(=O)(=O)N2CCCC2)cc1)c1cc(F)c(F)cc1Cl,-11.9,150.7,40.6*,37.6,36.5,32.8*
